Holding throughout (format): functional
Assay [1] deals with Solute carrier family 2, facilitated glucose transporter member 1 (Homo sapiens) (UniProt P11166). The assay can be described thus: ST_JUDE_LEISH: Cytotoxicity at 2uM final concentration against transgenic Leishmania Mexicana promastigotes LmGLUT1 that are glucose transport deficient and complemented with the human glucose transporter GLUT1. Activity is measured by DNA content using SYBR green in vitro.

Assay [2] addresses Hexose transporter 1 (Plasmodium falciparum) (UniProt O97467). Kind of assay: ST_JUDE_LEISH: Cytotoxicity at 2uM final concentration against transgenic Leishmania Mexicana promastigotes LmPfHT that are glucose transport deficient and complemented with the Plasmodium falciparum hexose transporter. Activity is measured by DNA content using SYBR green in vitro.
The target of assay [3] is Glucose transporter (Leishmania mexicana) (UniProt O61059). Kind of assay: ST_JUDE_LEISH: Cytotoxicity at 2uM final concentration against transgenic Leishmania Mexicana promastigotes LmGT2 that are glucose transport deficient and complemented with the L. Mexicana glucose transporter 2. Activity is measured by DNA content using SYBR green in vitro.

Sequence of Solute carrier family 2, facilitated glucose transporter member 1 (Homo sapiens) (P11166 whole entry): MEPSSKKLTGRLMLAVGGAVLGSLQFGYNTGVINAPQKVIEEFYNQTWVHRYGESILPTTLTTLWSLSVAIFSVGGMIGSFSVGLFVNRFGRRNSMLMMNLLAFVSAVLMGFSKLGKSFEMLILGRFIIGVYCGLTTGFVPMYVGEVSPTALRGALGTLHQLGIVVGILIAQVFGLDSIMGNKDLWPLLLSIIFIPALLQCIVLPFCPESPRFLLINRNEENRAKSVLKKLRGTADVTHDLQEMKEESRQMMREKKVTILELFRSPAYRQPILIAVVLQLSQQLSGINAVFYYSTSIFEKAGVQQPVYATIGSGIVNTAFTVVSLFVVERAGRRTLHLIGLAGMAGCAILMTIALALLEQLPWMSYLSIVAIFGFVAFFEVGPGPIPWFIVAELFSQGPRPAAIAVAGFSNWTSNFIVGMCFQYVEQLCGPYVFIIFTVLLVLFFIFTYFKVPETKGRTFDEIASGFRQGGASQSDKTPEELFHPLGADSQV

What is called inhibition is the change of the read-out against control, counted positive when it falls. As to `Clc1nc2ccccn2c1C=Cc1ccc2ccccc2n1`, the inhibition in assay [1] worked out at 2.64%; in assay [2], 3.43%; in assay [3], 2.76%.
For the compound `CN1CCN(CCCN(Cc2csc(-c3ccc(CNCc4ccccc4)cc3)n2)C(=O)Nc2cc(Cl)cc(Cl)c2)CC1`, the inhibition in assay [1] amounted to 9.09%; in assay [2] it was 6.74%; in assay [3], 7.7%.
The corresponding values for `COc1ccc(C(=O)Cn2nc(-c3ccc(Cl)cc3)ccc2=O)c(OC)c1` are 1.41%, 1.16% and 0.37%.
Consider `CCOc1cc(C(=O)Nc2cccnc2)ccc1-c1nc2cc(Cl)c(Cl)cc2[nH]1`, for which the inhibition in assay [1] is 1.75%; in assay [2] it was 0.16%; in assay [3], -0.85%.
For `COc1cc(Nc2nccc(-c3c(-c4cccc(NC(=O)c5c(F)cccc5F)c4)nn4ncccc34)n2)cc(OC)c1OC`, the inhibition was 12.1% in assay [1], 16.6% in assay [2] and 6.39% in assay [3].
Regarding `Nc1nc(N)c2c3c(ccc2n1)CCC3`, the values for the inhibition in assay [1], in assay [2] and in assay [3] were 0.87%, 1.48% and 1.24%, respectively.
Regarding `Cc1ncccc1C(=O)Nc1ccc(-c2cccc(-c3nc4cccc(C)c4[nH]3)c2)cc1`, the inhibition in assay [1] worked out at 0.98%; in assay [2] it was 0.96%; in assay [3], 3.38%.
Taken in the same sequence, the figures for `CC(C)(C)c1nn(-c2ccccc2)c2[nH]c(=O)c(CNC3CCCC3)cc12` were 3.76%, 1.66% and 2.65%.
The corresponding values for `N#Cc1cc(C(=O)c2cc(Br)ccc2O)cn(C2CCCCC2)c1=O` are 0.39%, 1.1% and 3.8%.
In the case of `c1cc(CNCCc2ccncc2)cc(-c2cccc(-c3nc4ccccc4[nH]3)c2)c1`, the values for the inhibition in assay [1], in assay [2] and in assay [3] were 13.1%, 12.2% and 10%, respectively.
With `COc1cccc2c(N/N=C/c3ccccc3[N+](=O)[O-])ccnc12`, the inhibition in assay [1] was determined as 4.82%; in assay [2] it was 5.71%; in assay [3], 3.87%.
As to `COc1ccc2c(c1)OC(C)(C)CC2=NOS(=O)(=O)c1ccc(C)cc1`, the inhibition in assay [1] was determined as 2.81%; in assay [2] it was 0.98%; in assay [3], 2%.
Consider `CCC(CN1C(=N)NC(c2ccccc2)(c2ccccc2)C1=O)c1ccccc1` (stereo not drawn), for which the inhibition was -0.75% in assay [1], -2.3% in assay [2] and 0.9% in assay [3].
With `O=C(c1ccccc1F)N(Cc1ccc(Cl)cc1)c1ccccn1`, the inhibition is 6.82% in assay [1], 7.84% in assay [2] and 9.29% in assay [3].
`Cc1cccc2nc(-c3cccc(-c4cccc(NC(=O)c5cccnc5)c4)c3)[nH]c12`: the inhibition in assay [1] was 2.26%; in assay [2], -0.15%; in assay [3], -3.86%.
The corresponding values for `CN1CCC(C(=O)N(Cc2ccc(-c3ccc(CNCCc4ccccc4)cn3)cc2)Cc2cccc(F)c2)CC1` are 3.52%, 0.98% and 4.08%.
Taken in the same sequence, the figures for `O=C(Nc1ccc(Cl)c(Cl)c1)Nc1ccccc1N1CCNCC1` were 0.02%, 0.2% and 1.04%.
With `N#Cc1ccc(CN2CCC(Oc3ccc(NC(=O)c4ccco4)cc3Cl)C2)cc1` (stereo not drawn), the values for the inhibition in assay [1], in assay [2] and in assay [3] were 3.53%, 0.89% and -0.68%, respectively.
Turning to `O=C(Nc1ccc2c(c1)CCC2)c1ccc(N2CCN(c3ccncc3)CC2)cc1`, the inhibition was 68.7% in assay [1], 29.6% in assay [2] and 68.3% in assay [3].
For the compound `CC(C)COc1ccc(Cl)cc1Cc1ccc(-c2nc3ccc(Cl)cc3[nH]2)o1`, the inhibition is -1.56% in assay [1], 2.55% in assay [2] and 1.16% in assay [3].
Taken in the same sequence, the figures for `CC(=O)Oc1cc(C(=O)Nc2ccc(Cl)cc2)cc2ccccc12` were 7.81%, 5.31% and 5.8%.
Take `O=C(Nc1cccc(-c2ccc(-c3nc4ccccc4[nH]3)cc2)c1)c1ccncc1`: the inhibition in assay [1] came out at 8.95%; in assay [2] it was 4.33%; in assay [3], 2.5%.
Take `COc1ccc(CN(C)CCCc2ccc(NC(=O)c3cccc4c(O)c5ccccc5nc34)cc2)cc1OC`: the inhibition was found to be 6.56% in assay [1], 3.71% in assay [2] and 1.93% in assay [3].
Regarding `COc1cccc2c(NCCNc3ccnc4c(OC)cccc34)ccnc12`, the inhibition amounted to 6.77% in assay [1], 6.99% in assay [2] and 7.99% in assay [3].
For the compound `CCOc1ccc2[nH]c(C)cc(=NN=Cc3ccccc3Cl)c2c1`, the inhibition in assay [1] worked out at 12.3%; in assay [2] it was 8.94%; in assay [3], 5.71%.
As for `COc1ccc(NC(=O)CCNc2cc(C)nc(NCCc3ccccc3)n2)cc1`, the inhibition in assay [1] was found to be 4.71%; in assay [2] it was 4.04%; in assay [3], 2.42%.
For `O=C(Nc1ccc2c(c1)OCO2)c1cc(-c2cccnc2)nc2ccc(Cl)cc12`, the inhibition in assay [1] was 3.49%; in assay [2], 0.67%; in assay [3] it was -0.92%.
Taken in the same sequence, the figures for `CN(CCCNC(=S)NC12CC3CC(CC(C3)C1)C2)CCCNc1ccnc2cc(Cl)ccc12` were -1.07%, 0.09% and 1.25%.
Consider `Cc1[nH]c(C)c(-c2ccc(-c3ccccc3F)nc2)c(=O)c1Cl`, for which the inhibition in assay [1] was 1.2%; in assay [2], -2.36%; in assay [3], 1.16%.
The corresponding values for `COc1cccc(CNC(=O)NC2CCN(c3ccnc(Nc4ccc(F)cc4)n3)C2)c1` (stereo not drawn) are -1.2%, -0.35% and -1.51%.
`Cc1cc(N(C)C2CCN(CC3CCCCC3)C2)nc(Nc2ccc(Cl)cc2)n1` (stereo not drawn): the inhibition in assay [1] was 7.35%; in assay [2], 5.97%; in assay [3], 4.28%.
In the case of `O=C(/C=C/c1ccc(Cl)c(Cl)c1)NCCCCCCN1CCCN(C(=O)Nc2ccc(C(F)(F)F)cc2)CC1`, the inhibition in assay [1] is 2.54%; in assay [2], 2.95%; in assay [3], 2.88%.
With `CC(C)C(C(=O)Nc1ccc2c(c1)OCO2)c1ccc(Cl)cc1` (stereo not drawn), the inhibition in assay [1] was 3.38%; in assay [2] it was 2.76%; in assay [3], 1.99%.
For the compound `CC(Cc1ccc(C(=O)OCCOC(=O)c2ccc(CC(C)NCC(O)c3cccc(C(F)(F)F)c3)cc2)cc1)NCC(O)c1cccc(C(F)(F)F)c1` (stereo not drawn), the figures for the inhibition in assay [1], in assay [2] and in assay [3] were 1.7%, -0.31% and 2.65%, respectively.
With `COc1cccc2c(C)cc(NCc3ccc(Cl)cc3)nc12`, the inhibition in assay [1] is 4.96%; in assay [2], 4.71%; in assay [3], 3.54%.
`CCCc1cc(Cc2cnc(N)nc2N)cc(CCC)c1O`: the values for the inhibition in assay [1], in assay [2] and in assay [3] were 2.06%, 1.83% and 1.49%, respectively.

The record behind these values is ChEMBL document CHEMBL3433997, “St. Jude Leishmania screening dataset” (2016).
